These results are taken from PubChem BioAssay (NCATS).

Inconclusive results are not listed. A call without a number means that no potency is given here. A number with no mark means an inactive call. Activity calls are given as the source filed them. The call rests on the fitted dose curve; in most records, active means well fitted inhibition curve with a large enough effect; inconclusive means small, poorly fitted or top-dose-only effect; inactive means flat fitted curve, though single readings scatter.

The target in the assay is Calcium and integrin-binding protein 1 (Homo sapiens) (UniProt Q99828). Briefly: Primary qHTS for Identification of Calcium Integrin Binding Protein 1 (CIB1) Competitor (AID 1508620). Further: top concentration of the series differs between compounds. The conditions noted are these: CIB1-GST / FITC-alphaIIb peptide fluorescence polarization; series mostly up to 57.7 µM. The method, boiled down: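 Fluorescence polarization competition: GST-tagged CIB1 (1 uM final) preincubated with compound 15 min at room temperature, then FITC-labelled alphaIIb peptide (100 nM final) added. After 15 min at room temperature, polarization read at Ex 480/Em 540.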
Sequence of Calcium and integrin-binding protein 1 (Homo sapiens) (Q99828 whole entry, looked up): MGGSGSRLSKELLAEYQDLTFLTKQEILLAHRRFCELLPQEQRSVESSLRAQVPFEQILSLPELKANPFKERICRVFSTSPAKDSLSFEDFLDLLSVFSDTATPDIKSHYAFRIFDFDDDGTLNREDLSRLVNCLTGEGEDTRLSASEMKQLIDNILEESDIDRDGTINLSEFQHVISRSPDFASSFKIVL
For orientation: Quantitative high-throughput screening tests each substance at several concentrations.
With `CC12CC(c3ccoc3)OC(=O)C1CCC1(C)C2CCC(O)C1(C)O` (stereo not given), the Potency entry is “inactive”.

In the case of `COc1ccc(O[C@@H]2O[C@H](CO)[C@@H](O)[C@H](O)[C@H]2O)cc1OC`, the Potency entry was “inactive”.

For `C/C(=C\CO)CC/C=C(\C)C(=O)O[C@@H]1O[C@H](CO)[C@@H](O)[C@H](O)[C@H]1O`, the Potency entry was “inactive”.

As for `C[C@@H]1O[C@@H](O[C@@H]2[C@@H](O)[C@H](O[C@@H]3[C@@H](O)[C@@H](O)[C@H](O[C@H]4[C@H](OC(=O)[C@]56CCC(C)(C)C[C@H]5C5=CCC7[C@@]8(C)C[C@H](O)[C@H](O[C@@H]9O[C@H](C(=O)O)[C@@H](O)[C@H](O)[C@H]9O)[C@@](C)(CO)C8[C@H](O)C[C@@]7(C)[C@]5(C)C[C@H]6O)O[C@@H](CO)[C@@H]4O)O[C@H]3C)OC[C@H]2O)[C@H](O)[C@H](O)[C@H]1O` (stereo not given in full), the activity change, negative = inhibition is 0.349% [at 12.4 µM].

Take `COCC1OC(n2cnc3c(=O)[nH]cnc32)C(O)C1O` (stereo not given): the Potency entry is “inactive”.

`CC(C)CC[C@@H](O)[C@](C)(O)[C@H]1CC[C@@]2(O)C3=CC(=O)[C@@H]4C[C@@H](O)[C@@H](O)C[C@]4(C)[C@H]3CC[C@]12C`: the Potency result was “inactive”.

Take `COC(=O)c1cc(OC)cc(OC)c1C(=O)c1c(OC)cc2c(c1O)C1CCC(O)C(C)(O2)O1` (stereo not given): the Potency result is “inactive”.

Consider `CC1CCC2C(C)(C)C(O)C(O)CC2(C)C12Cc1c(O)cc(CO)c(C=O)c1O2` (stereo not given), for which the Potency result is “inactive”.

Take `C[C@@H]1C[C@@H](O)[C@@]23CO[C@]2(CO)CCC[C@@H]3[C@@]12C[C@@H](c1ccoc1)OC2=O`: the Potency entry is “inactive”.

`CC1CC2OCC3(O)CCC(O)C(C14CC(c1ccoc1)OC4=O)C23CO` (stereo not given): the Potency result is “inactive”.
